From PubChem BioAssay
PLK1 PBD inh = blocks phosphopeptide binding to human PLK1 polo-box domain | P53350 | Plk1 PBD binding of FITC phosphopeptide, fluorescence polarization | Potency, µM, hits mostly inhibitors | hit rate 2.8% among 360,000; note: series mostly up to about 57 µM; nearly all actives have a fitted effect of over 65% in size
G9a inh = blocks human histone lysine methyltransferase G9a; AID 504332; hit rate 8.8% among 350,000; Potency, µM (top dose mostly 102 µM), hits mostly inhibitors; Q96KQ7; G9a H3K9 monomethylation, AlphaScreen, 2 h; note: nearly all actives have a fitted effect of over 75% in size
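Chemiluminescent proximity detection of H3K9 monomethylation, read after 10 min bead incubation in the dark. Reaction: 20 nM G9a, 500 nM biotin-H3K9 peptide, 20 uM SAM cofactor, 2 h, room temperature, following 15 min enzyme-compound preincubation.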
HP1b chromo inh = HP1-beta chromodomain-methylated histone interaction inhibition | P83916 | AlphaScreen HP1-beta / biotin-H3K9me3 peptide binding | Potency, µM (doses to about 114 µM), most hits filed as inhibitors | hit rate 0.56% among 390,000 | AID 540317; note: nearly all actives have a fitted effect of over 70% in size
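Compound inhibition of the preformed complex between 50 nM HP1-beta and 50 nM biotinylated H3K9me3 peptide was read by AlphaScreen. Buffer was PBS pH 7.4 with 0.01% Tween-20. Incubations ran 30 min at room temperature, with 10 ug/mL donor/acceptor beads.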
BAZ2B block = blocks human BAZ2B; Q9UIF8; AlphaScreen BAZ2B-H3K14Ac peptide displacement; Potency, µM (doses to about 114 µM), most hits filed as inhibitors; hit rate 4.4% among 360,000; note: nearly all actives have a fitted effect of over 60% in size
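Multi-concentration screen (max 110 uM) measuring displacement of acetylated histone H3 peptide from BAZ2B by AlphaScreen, using 50 nM protein, 50 nM peptide and 10 ug/mL streptavidin donor plus Ni-chelate acceptor beads.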
JMJD2A Tudor = inhibitors of human JMJD2A Tudor domain; O75164; AlphaScreen JMJD2A-Tudor / H3K4me3 peptide binding; Potency, µM (doses to about 114 µM), most hits filed as inhibitors; hit rate 4.4% among 390,000; AID 504339; note: nearly all actives have a fitted effect of over 50% in size
Target sequence (O75164 whole entry, looked up, the tested form may be a part): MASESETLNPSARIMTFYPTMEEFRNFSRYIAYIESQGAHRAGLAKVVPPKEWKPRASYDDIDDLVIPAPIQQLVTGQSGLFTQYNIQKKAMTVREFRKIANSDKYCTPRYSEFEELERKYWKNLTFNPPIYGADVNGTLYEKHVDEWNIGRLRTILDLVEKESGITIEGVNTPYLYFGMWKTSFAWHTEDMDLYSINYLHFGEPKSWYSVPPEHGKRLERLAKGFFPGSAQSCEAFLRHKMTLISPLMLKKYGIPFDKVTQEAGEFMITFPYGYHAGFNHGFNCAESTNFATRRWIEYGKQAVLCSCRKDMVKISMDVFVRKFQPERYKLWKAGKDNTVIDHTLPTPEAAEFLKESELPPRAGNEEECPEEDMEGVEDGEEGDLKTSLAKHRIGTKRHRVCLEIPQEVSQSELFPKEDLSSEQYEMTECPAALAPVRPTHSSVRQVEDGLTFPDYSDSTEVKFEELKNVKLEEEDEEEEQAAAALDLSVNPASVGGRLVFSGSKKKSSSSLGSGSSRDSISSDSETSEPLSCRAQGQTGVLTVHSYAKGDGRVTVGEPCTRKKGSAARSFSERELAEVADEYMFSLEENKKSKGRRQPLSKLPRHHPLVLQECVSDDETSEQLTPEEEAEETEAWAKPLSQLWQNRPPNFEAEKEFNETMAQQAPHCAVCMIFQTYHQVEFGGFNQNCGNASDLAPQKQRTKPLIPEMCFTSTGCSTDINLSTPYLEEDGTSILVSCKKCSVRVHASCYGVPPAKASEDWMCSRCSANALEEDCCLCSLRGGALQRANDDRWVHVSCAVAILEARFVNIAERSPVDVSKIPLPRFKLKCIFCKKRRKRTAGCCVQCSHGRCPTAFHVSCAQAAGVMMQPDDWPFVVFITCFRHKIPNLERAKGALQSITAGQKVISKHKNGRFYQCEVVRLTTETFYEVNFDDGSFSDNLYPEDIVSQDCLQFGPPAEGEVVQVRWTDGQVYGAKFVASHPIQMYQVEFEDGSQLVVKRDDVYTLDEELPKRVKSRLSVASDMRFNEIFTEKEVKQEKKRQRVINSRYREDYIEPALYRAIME
Sfp inh = blocks B. subtilis Sfp PPTase activity | Q9F4F7 | Biochemical Sfp PPTase activity, qHTS | Potency, µM, usual class: inhibitors | hit rate 3.5% among 310,000 | AID 1490;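 note: the enzyme is Sfp with the accession as filed and its product quenches rhodamine fluorescence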
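Buffer: 50 mM Hepes-Na pH 7.6, 10 mM MgCl2, 0.01% Nonidet P-40, 0.01% BSA. Enzyme 15 nM, pre-exposed to compound 15 min; substrates then added and fluorescence change tracked over 30 min.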
A number is an active result; n = inactive; u = inconclusive; x = not tested or not shown; ! = repeats disagree; [ ] = dose if it differs, or a comment. A selection: hits, their analogues and other compounds. The true share with any hit is near 12%. Calls come from the whole dose curve; as a rule, active = well fitted curve in the direction sought with a large enough effect; inconclusive = small, poorly fitted or top-dose-only effect, or another doubt; inactive = no such curve, though single readings can be large; an effect the other way counts as inactive or inconclusive.

SMILES	PLK1 PBD inh	G9a inh	HP1b chromo inh	BAZ2B block	JMJD2A Tudor	Sfp inh
Cc1ccccc1-c1nc(CS(=O)(=O)CC(=O)NCCCN2CCN(C)CC2)c(C)o1	n	n	n	n	n	n
CN1CCN(NC(=S)Nc2ccc(OC(F)F)cc2)CC1	n	n	n	x	u	56.2µM
COc1ccc(CNC(=O)CN2CCN(S(=O)(=O)c3cc(Br)ccc3Br)CC2)cc1OC	n	50µM	n	n	n	x
O=C(COCc1cc(-c2ccc(F)cc2)on1)Nc1cccc(Cl)c1Cl	x	n	n	n	n	x
O=C(Nc1nc2n(n1)C(c1ccccc1)C=C(c1ccccc1)N2)c1ccccc1 (stereo not given)	x	10µM	n	20µM	56µM	x
CS/C(=C\[N+](=O)[O-])Nc1ccc(OC(F)(F)F)cc1	n	50µM	n	n	n	n
CC(=O)NS(=O)(=O)c1ccc(NC(=O)c2cc3c(=O)n4ccccc4nc3s2)cc1	n	x	n	n	n	n
Clc1ccc(CNc2ccc(N3CCN(Cc4ccccc4)CC3)cc2)cc1	n	10µM	18µM	5.6µM	11µM	n
Cc1cccc(C)c1NC(=O)CCn1cnc2ccccc2c1=O	27µM	n[12.7 µM]	n	n	n	n
COc1ccccc1NC(=S)N1CCN(C/C=C/c2ccccc2)CC1	n	n	n	n	n	n
CCCCN(CCO)CCCC	n	n[0.501 µM]	n	n	n	x
Clc1ccc(Nc2ncnc3ccc(Br)cc23)cc1	n	n	n	n	n	n
CCc1ccc(CNC(=O)c2cnc3c(C)cccn3c2=O)cc1	x	n	n	n	n	x
CCOc1ccc(S(=O)(=O)Nc2ccc(O)c(Sc3ncn[nH]3)c2)cc1	n	22µM	n	n	n	n
NNC(=S)Nc1ccc(Cl)cc1	n	u	n	n	u	n
CC(OCCN(C)C)C(=O)C12CC3CC(CC(C3)C1)C2 (stereo not given)	n	n	n	n	n	n
CCOC(=O)c1c(N/N=C/c2cccnc2)n[nH]c1C	n	71µM	n	n	n	n
CCOC(=O)c1cc2occc2n1CC(=O)Nc1ccc(OC)cc1OC	u	39.8µM	n	u	u	n
O=[N+]([O-])c1ccc(CS(=O)c2ccccc2)cc1 (stereo not given)	u	x	n	x	n	x
CCCCN(Cc1ccc(C(=O)N[C@H](C(=O)O)C(C)C)cc1)C(=O)C(c1ccccc1)c1ccccc1	u	x	n	x	89µM	x
CCOc1ccc(S(=O)(=O)NCCc2csc(-c3ccc(Cl)cc3)n2)cc1	x	n	n	n	n	x
Cc1c(/C=N/NC(=O)CNc2ccccc2)c2ccccn2c1C(=O)c1ccccc1	n	39.8µM	n	n	u	n
CCCc1sc(N2CCCC(C(N)=O)C2)nc1-c1ccccc1 (stereo not given)	23.8µM	n	u	u	28.2µM	n
O=C(/C=C/c1ccccc1[N+](=O)[O-])Nc1ccccc1	n	u	n	n	n	u
COCCn1c(-c2ccco2)csc1=Nc1cccnc1	n	u	n	u	89µM	20µM
SMILES	PLK1 PBD inh	G9a inh	HP1b chromo inh	BAZ2B block	JMJD2A Tudor	Sfp inh
Cc1cc(/C=C2\SC(=O)N(C)C2=O)c(C)n1-c1ccc(O)cc1	n	79µM	n	50µM	u	n
Nc1ccn([C@@H]2O[C@H](CNCc3ccc(-c4cc(C(F)(F)F)ccc4Cl)o3)[C@@H](O)[C@H]2O)c(=O)n1	n	x	x	x	x	x
COC(=O)c1c(C(=O)OC)c(-c2ccc(Cl)cc2)n2c1CS(=O)(=O)C2	4.2µM	n	n	n	u	n
NC(=O)NOCc1ccc(F)cc1Cl	n	n	n	n	n	n
CCCCCOC(=O)c1[nH]c2c(c1C)C(=O)CC(c1ccco1)C2 (stereo not given)	23.8µM	39.8µM	u	56.2µM	35.5µM	u
Cc1ccc(C(=O)Nc2c(C)cc(C)c3cccnc23)cc1	n	n	n	n	n	n
Cc1cc(F)ccc1NCc1ccncc1	n	n	n	n	n	n
Cc1cccc(OCCNC(=O)c2ncn[nH]2)c1	n	n	n	n	n	n
O=C(NC(=S)NCCc1ccc(Cl)cc1)c1ccco1	29.9µM	n	n	n	n	n
CCOc1ccccc1NC(=O)c1c(NC(=O)c2ccccc2C)sc2c1CCC(C)C2 (stereo not given)	x	14µM	n	n	n	x
Cc1ccccc1OCc1nc(-c2ccc(Br)o2)no1	n	79.4µM	n	u	n	n
O=[N+]([O-])c1ccc(Cl)c(-c2ccc(/C=N/c3c(-c4ccco4)nc4ccccn34)o2)c1	n	u	u	u	u	n
COc1ccc(S(=O)(=O)N2CCN(Cc3ccc4c(c3)OCO4)CC2)cc1OC	x	n	n	u	n	x
O=C(N/N=C/c1ccc2c(c1)OCO2)c1ccc(Br)o1	n	u	n	79µM	u	n
CCCCC[n+]1ccn(-c2nc3ccccc3nc2[N-]S(=O)(=O)c2ccccc2)c1	n	n	n	20µM	n	35µM
CCCC(c1nnnn1C(C)(C)CC)N1CCN(C2CCCC2)CC1 (stereo not given)	n	89.1µM	n	u	n[11.4 µM]	n
C/C(CS(=O)(=O)c1ccc(Cl)cc1)=N/NC(N)=S	n	n	n	n	n	79.4µM
O=C(c1cc(-c2ccc(Cl)cc2)on1)N(Cc1ccc(F)cc1)Cc1ccco1	x	n	n	n	n	x
CCS(=O)(=O)n1nc(-c2ccco2)nc1NCc1ccc(C(C)C)cc1	x	u	n	n	n	x
O=C(CC(=O)c1ccccc1)Nc1ccc(Cl)cc1	n	n	n	n	n	n
CN(C)S(=O)(=O)c1ccc(C(=O)NCCN2C(=O)S/C(=C\c3cccnc3)C2=O)cc1	n	n	n	n	n	40µM
COc1ccc(NCc2cccn2-c2nnc(N3CCC(C)CC3)s2)c(OC)c1	x	5.62µM	u	u	28.2µM	x
CCCOc1ccc(N2C(=O)CC(NCCNc3ccc(S(=O)(=O)CC)cc3)C2=O)cc1 (stereo not given)	n	u	n	n	n	n
